MRP1 act – activates MRP-1; H69AR cells + doxorubicin, viability rescue, CellTiter-Glo; 140,000 tested, 0.61% active; viability increase, % at 10 µM;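 active = viability gain under doxorubicin at or above a set limit, the compound median plus 3 SD, cut at about 4.7% in these data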;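 note: MRP-1 overexpressing cells given doxorubicin 25 µM after compound pretreatment; 18-22 h compound pretreatment then 72 h with doxorubicin before readout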
MRP reversal – compounds reversing MRP-mediated drug resistance. H69AR cells + 2 uM doxorubicin, CellTiter-Glo, 72 h. differential viability (reversal), % at 10 µM. 85,000 tested, 0.04% active. AID 602;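 active = viability drop by adding the cancer drug above about 55%, with treated viability meeting a 40% cutoff, limit read from the data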;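 note: larger differential means the compound sensitizes cells more to doxorubicin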
F-actin modifier – modifiers of cytoskeleton assembly. 91,000 tested, 0.18% active. HUVEC TNFa F-actin phalloidin imaging, high content. inhibition, % at 2 µM;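 active = inhibition above the batch mean plus 3 SD and confirmed as a hit by visual image inspection, cut at about 30% in these data, passing the limit was not always enough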
E-sel TNF inh – blocks E-selectin expression induced by TNF alpha; 120,000 tested, 0.71% active; inhibition, % at 2 µM; HUVEC TNFa-induced E-selectin immunofluorescence, high content;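 active = inhibition above the batch mean plus 3 SD, and confirmed as a hit on visual image review, cut at about 43% in these data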
VCAM1 TNFa inh – reduces TNF alpha induced VCAM1 expression in HUVEC; HUVEC TNFa-induced VCAM-1 immunofluorescence, high-content imaging; 95,000 tested, 0.48% active; inhibition, % at 2 µM;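 active = inhibition above the batch mean plus 3 SD, with images confirmed as a hit by eye, cut at about 37% in these data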
Each line names hits and unclear results; the compound was inactive in the other large screens. Shown are actives, neighbours in structure and some others; about 1.5% of the full set was active somewhere.

CCOC(=O)c1ccc(NC(=O)Cn2ncc(Cl)c(Cl)c2=O)cc1	E-sel TNF inh 99.7 (no result: MRP reversal, F-actin modifier, VCAM1 TNFa inh)
C[n+]1ccc(/C=C/c2ccc(Br)cc2)cc1	VCAM1 TNFa inh 44.5 (no result: MRP reversal, F-actin modifier)
O=C(O)CCc1nnc(SCC(=O)Nc2cccc(C(F)(F)F)c2)[nH]c1=O	none (no result: MRP1 act, MRP reversal, F-actin modifier, VCAM1 TNFa inh)
COc1ccc(N2CCN(C(=O)CSc3nnc4c(C)cc5c(C)cc(C)cc5n34)CC2)cc1	none (no result: MRP reversal)
O=C(N/N=C/c1coc2ccccc2c1=O)c1cn(-c2ccccc2)nc1-c1ccc(F)cc1	none (no result: MRP reversal, F-actin modifier, VCAM1 TNFa inh)
CCN(CC)S(=O)(=O)c1cccc(NC(=O)CCSc2ccc(Cl)cc2)c1	MRP1 act 5.5 (no result: MRP reversal, F-actin modifier, E-sel TNF inh, VCAM1 TNFa inh)
CCCCCCC1CC(CSc2ncn[nH]2)OC1=O (stereo not given)	MRP1 act 7.2 (no result: E-sel TNF inh)
O=S1(=O)C=C(Sc2nnc(-c3ccccc3)o2)c2ccccc21	E-sel TNF inh 99.6 (no result: F-actin modifier, VCAM1 TNFa inh)
COc1ccc(OC)c(/C=N/NC(=O)CC2C(=O)NN=C2C)c1 (stereo not given)	none (no result: MRP reversal)
CS(=O)(=O)N1CCC(C(=O)Nc2ccc3c(c2)OCO3)CC1	none
Cc1cccc2cc(CN(Cc3ccco3)S(=O)(=O)c3ccc4c(c3)OCCO4)c(=O)[nH]c12	MRP1 act 11.2
Cc1cc(C)nc(SC2=CS(=O)(=O)c3ccccc32)n1	none
COc1ccc(OC)c(C(=O)CSc2nnc(Cc3cccs3)n2CCc2ccccc2)c1	none
[N-]=[N+]=CC(=O)CC(c1ccccc1)N1C(=O)c2ccccc2C1=O (stereo not given)	none
Cc1ccc(C(=O)/C=C/c2ccc(Br)cc2)o1	none (no result: MRP reversal)
Cn1c(NC(=O)C2c3ccccc3Oc3ccccc32)cc(=O)n(C)c1=O	VCAM1 TNFa inh 93.6
C/C(=N\NC(=O)c1cccc(S(=O)(=O)N2CCCC2)c1)c1cccs1	none (no result: MRP1 act, MRP reversal, F-actin modifier, VCAM1 TNFa inh)
Cn1cc(Br)c(C(=O)NNC(=O)c2ccccc2)n1	none (no result: MRP reversal, F-actin modifier, VCAM1 TNFa inh)
O=C(Nc1ccccc1)c1nnsc1S(=O)c1ccc(Cl)cc1 (stereo not given)	E-sel TNF inh 79.5, VCAM1 TNFa inh 43.1 (no result: MRP reversal)
c1ccc2c(-c3nc(C4CCCCC4)no3)cc(-c3ccncc3)nc2c1	MRP1 act 7.6
Cn1cc(Br)c(C(=O)NNC(=O)c2ccc(Br)cc2)n1	MRP1 act 7.6 (no result: MRP reversal, F-actin modifier, E-sel TNF inh, VCAM1 TNFa inh)
Cc1ccc(S(=O)(=O)N2CCC(C(=O)N[C@@H](C)C(=O)Nc3ccc4c(c3)OCO4)CC2)cc1	MRP1 act 6.2
CCOc1ccc2c(c1)C(N(CCN1CCOCC1)C(=O)Nc1ccccc1)CC(C)(C)O2 (stereo not given)	none (no result: MRP1 act, MRP reversal, F-actin modifier, VCAM1 TNFa inh)
Cc1cc(C)c2[nH]c(=O)c(CN(CC3CCCO3)S(=O)(=O)c3ccc4c(c3)OCCO4)cc2c1 (stereo not given)	none
CCN(c1ccccc1)S(=O)(=O)c1ccc(C(=O)Oc2ccc(C(C)=O)cc2)cc1	none (no result: MRP reversal, F-actin modifier, VCAM1 TNFa inh)
CCOC(=O)c1c(NC(=O)OC)sc(C(=O)N(CC)CC)c1C	MRP reversal 76.3
O=C(OCn1ncc(Cl)c(Cl)c1=O)c1ccc(C(F)(F)F)cc1	none (no result: MRP reversal)
Cc1nc(SCC(N)=O)c([N+](=O)[O-])[nH]1	E-sel TNF inh 62.8 (no result: MRP1 act, MRP reversal, F-actin modifier, VCAM1 TNFa inh)
O=C(Nc1ccc(Cl)cc1)c1cccs1	none
CN(c1ccc(C(=O)NCC2CCCO2)cc1)S(C)(=O)=O (stereo not given)	E-sel TNF inh 64.6
CN(CCC#N)S(=O)(=O)c1ccc2[nH]cc(C(=O)NCCc3ccccc3)c(=O)c2c1	none (no result: MRP reversal, F-actin modifier, VCAM1 TNFa inh)
N#CC(C#N)=c1ccc2c(c1)NC1(CCCCC1)N=2	none
COC(=O)c1cccc(S(=O)(=O)N(Cc2ccco2)Cc2cc3ccc(OC)cc3[nH]c2=O)c1	VCAM1 TNFa inh 87.1 (no result: E-sel TNF inh)
COc1ccc(N2CCN(C(=O)CSc3nnc4c(C)cc5cc(C)ccc5n34)CC2)cc1	F-actin modifier 51.0 (no result: MRP reversal, E-sel TNF inh)
O=C(C1CCN(S(=O)(=O)c2ccccc2F)CC1)N1CCc2ccccc2C1	none (no result: MRP1 act, MRP reversal, F-actin modifier, VCAM1 TNFa inh)
Cc1ccc(C(=O)OCn2ncc(Cl)c(Cl)c2=O)cc1	E-sel TNF inh 99.7, VCAM1 TNFa inh 36.2 (no result: MRP reversal)
O=C1CN(C(=O)c2cc3ccccc3oc2=O)C(c2ccc(F)cc2)c2cc(Br)ccc2N1 (stereo not given)	none (no result: MRP reversal, F-actin modifier, VCAM1 TNFa inh)
CCCCCCC1CC(CCc2nc(=S)[nH][nH]2)C(=O)O1 (stereo not given)	none (no result: MRP reversal, F-actin modifier, VCAM1 TNFa inh)
Cn1c(=O)n(Cc2ccc(Cl)cc2)c2ccccc21	none (no result: E-sel TNF inh)
COC(=O)c1cc(OC)c(OC)cc1NC(=O)c1ccc(C)o1	none (no result: F-actin modifier)
C[C@H](C(=O)C=[N+]=[N-])N1C(=O)c2ccccc2C1=O	MRP1 act 11.9
COC(=O)c1cccc(S(=O)(=O)N(Cc2ccco2)Cc2cc3cc(OC)c(OC)cc3[nH]c2=O)c1	none (no result: F-actin modifier)
CCN(CC)C(=O)c1sc(NC(=O)c2ccncc2)c(C(=O)OC)c1C	none (no result: MRP reversal, F-actin modifier, E-sel TNF inh, VCAM1 TNFa inh)
Cc1nnc(NC(=O)c2c(F)cccc2F)s1	MRP1 act 9.3
CCOc1cc2[nH]c(=O)n(CCCN3CCCC3=O)c(=O)c2cc1OCC	E-sel TNF inh 45.8

Compound activity (PubChem BioAssay)
